From PubChem BioAssay (NCI)
The panel holds about 79,000 compounds, 15% with a hit somewhere; the sample as a whole holds those more often. Unmarked numbers belong to inactive results. Calls of active or inactive are those of the source. No stated cut-off is given here; in the data, active means growth inhibition above about 70%; inactive means the rest.

Columns and labels:
[1] = NCI Yeast Anticancer Drug Screen. Data for the mec2-1 strain (AID 157); details: S. cerevisiae mec2-1 strain, active compounds read high
Method in brief: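 Mutant yeast (mec2-1) grown with compound; growth inhibition relative to vehicle control reported.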

[2] = NCI Yeast Anticancer Drug Screen. Data for the rad14 strain (AID 159);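 further: 0% = growth of vehicle-treated control cultures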; details: S. cerevisiae rad14 strain growth inhibition, active compounds read high
Method in brief: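 Readout: yeast growth inhibition, referenced to vehicle-only cultures. Strain bears a defined alteration in DNA damage repair.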

[3] = NCI Yeast Anticancer Drug Screen. Data for the sgs1 mgt1 strain (AID 161);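 further: 0% = growth of cultures given vehicle only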; details: S. cerevisiae sgs1 mgt1 strain, active compounds read high
Method in brief: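 Compounds are added to genetically altered yeast, and growth is compared with cultures given vehicle alone to give percent inhibition.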

[4] = NCI Yeast Anticancer Drug Screen. Data for the CLN2oe strain (AID 163);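 further: 0% = growth of vehicle-only control cultures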; details: S. cerevisiae CLN2oe strain, active compounds read high
Method in brief: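 Compounds are applied to yeast harbouring a defined cell-cycle control change; reduced growth compared with vehicle-treated controls gives the value.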

[5] = NCI Yeast Anticancer Drug Screen. Data for the cln2 rad14 strain (AID 165);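 further: 0% = growth equal to vehicle treated cultures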; details: S. cerevisiae cln2 rad14 strain, active compounds read high
Method in brief: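 Readout is yeast growth inhibition versus vehicle-treated controls, using a strain with cln2 and rad14 alterations exposed to compound.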

[6] = NCI Yeast Anticancer Drug Screen. Data for the bub3 strain (AID 167); details: S. cerevisiae bub3 mutant strain, active compounds read high
Method in brief: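 Part of a panel of yeast mutants defective in DNA damage repair or cell cycle regulation. Each strain is grown with compound, and inhibition is calculated relative to solvent-treated cultures.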

[7] = NCI Yeast Anticancer Drug Screen. Data for the wt2 strain (AID 169);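 further: 0% = growth of vehicle-treated yeast cultures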; details: S. cerevisiae wt2 strain growth inhibition, active compounds read high
Method in brief: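 Against vehicle-treated controls, the growth of yeast exposed to each compound was compared, and the inhibition was recorded.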

[8] = NCI Yeast Anticancer Drug Screen. Data for the mlh1 strain (AID 171);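 further: 0% = growth of vehicle-treated control cultures of the same strain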; details: S. cerevisiae mlh1 strain growth inhibition, active compounds read high
Method in brief: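 Measured: yeast growth. Reference: vehicle-treated controls. Organism: strain with a defined alteration affecting DNA damage repair or cell cycle control, treated with compound.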

[9] = NCI Yeast Anticancer Drug Screen. Data for the sgs1 strain (AID 173);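 further: 0% = growth of vehicle-only control cultures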; details: S. cerevisiae sgs1 mutant, active compounds read high
Method in brief: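 Each compound was added to cultures of the altered yeast strain. Growth was recorded, and inhibition was derived by comparison with vehicle controls.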

[10] = NCI Yeast Anticancer Drug Screen. Data for the mlh1 rad18 strain (AID 175); details: S. cerevisiae mlh1 rad18 strain growth inhibition, active compounds read high
Method in brief: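 Genetically defined yeast (DNA repair-deficient) exposed to compounds; growth inhibition determined relative to vehicle.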

[11] = NCI Yeast Anticancer Drug Screen. Data for the rad18 strain (AID 177); details: S. cerevisiae rad18 mutant growth inhibition, active compounds read high
Method in brief: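 Vehicle-treated cultures served as the baseline for scoring compound-induced growth inhibition in DNA-repair-mutant yeast.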

[12] = NCI Yeast Anticancer Drug Screen. Data for the rad52 strain (AID 147);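 further: 0% = growth of vehicle-treated control cultures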; details: S. cerevisiae rad52 mutant growth inhibition, active compounds read high
Method in brief: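 The repair-mutant yeast strain was incubated with compounds, then growth was read and inhibition derived relative to vehicle.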

[13] = NCI Yeast Anticancer Drug Screen. Data for the wt1 strain (AID 149);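 further: 0% = growth of vehicle-treated wt1 cultures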; details: S. cerevisiae wt1 strain (SPY 50644) growth inhibition, active compounds read high
Method in brief: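 The wt1 strain was treated with compounds, and growth was compared with vehicle-treated cultures to give inhibition.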

[14] = NCI Yeast Anticancer Drug Screen. Data for the rad50EPP+ strain (AID 151);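 further: 0% = growth of vehicle-treated control cultures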; details: S. cerevisiae rad50 mutant strain, active compounds read high
Method in brief: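 Vehicle-normalised growth inhibition; rad50EPP+ yeast strain, altered in DNA damage repair, compound-treated.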

[15] = NCI Yeast Anticancer Drug Screen. Data for the mgt1 strain (AID 153); details: S. cerevisiae mgt1 mutant growth inhibition, active compounds read high
Method in brief: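 Vehicle-normalized growth inhibition is determined in mgt1 yeast, a strain selected for a defined alteration in DNA repair or cell cycle control.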

[16] = NCI Yeast Anticancer Drug Screen. Data for the rad50 strain (AID 155);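 further: 0% = growth of vehicle-only cultures of the same strain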; details: S. cerevisiae rad50 strain growth inhibition, active compounds read high
Method in brief: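 Cells are treated with compound, grown, and their growth is then scored against vehicle-only cultures of the same repair-deficient yeast strain.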

[17] = at 5.0 µM (retest, dose inferred, filed as 0.5)
[18] = at 50.0 µM (retest, dose inferred, filed as 5.0)

## CCCCc1nnc(NS(=O)(=O)c2ccc(C)cc2)s1
[1]; [17]
  growth inhibition: 70% (active)
[1]; at 11.0 µM
  growth inhibition: -3%
[1]; at 33.0 µM
  growth inhibition: 31%
[1]; [18]
  growth inhibition: 94% (active)
[1]; at 50.0 µM
  growth inhibition: 50.3%
[1]; at 100.0 µM
  growth inhibition: 81% (active)
[2]; at 1.2 µM
  growth inhibition: -51%
[2]; at 3.7 µM
  growth inhibition: -45%
[2]; at 11.0 µM
  growth inhibition: -34%
[2]; at 33.0 µM
  growth inhibition: 6%
[2]; at 100.0 µM
  growth inhibition: 82% (active)
[3]; [17]
  growth inhibition: -24%
[3]; [18]
  growth inhibition: 31%
[3]; at 50.0 µM
  growth inhibition: 72% (active)
[4]; at 1.2 µM
  growth inhibition: 0%
[4]; at 3.7 µM
  growth inhibition: 2%
[4]; at 11.0 µM
  growth inhibition: 15%
[4]; at 33.0 µM
  growth inhibition: 20%
[4]; at 100.0 µM
  growth inhibition: 87% (active)
[5]; [17]
  growth inhibition: 35%
[5]; [18]
  growth inhibition: 56%
[5]; at 50.0 µM
  growth inhibition: 49.5%
[6]; at 1.2 µM
  growth inhibition: -4%
[6]; at 3.7 µM
  growth inhibition: 9%
[6]; [17]
  growth inhibition: 27%
[6]; at 11.0 µM
  growth inhibition: 15%
[6]; at 33.0 µM
  growth inhibition: 47%
[6]; [18]
  growth inhibition: 61%
[6]; at 50.0 µM
  growth inhibition: 68.2%
[6]; at 100.0 µM
  growth inhibition: 85% (active)
[7]; at 1.2 µM
  growth inhibition: -28%
[7]; at 3.7 µM
  growth inhibition: -22%
[7]; at 11.0 µM
  growth inhibition: -10%
[7]; at 33.0 µM
  growth inhibition: 20%
[7]; at 100.0 µM
  growth inhibition: 80% (active)
[8]; at 1.2 µM
  growth inhibition: -32%
[8]; at 3.7 µM
  growth inhibition: -43%
[8]; at 11.0 µM
  growth inhibition: -24%
[8]; at 33.0 µM
  growth inhibition: 23%
[8]; at 100.0 µM
  growth inhibition: 74% (active)
[9]; at 1.2 µM
  growth inhibition: -13%
[9]; at 3.7 µM
  growth inhibition: -22%
[9]; at 11.0 µM
  growth inhibition: -6%
[9]; at 33.0 µM
  growth inhibition: 31%
[9]; at 100.0 µM
  growth inhibition: 80% (active)
[10]; [17]
  growth inhibition: 77% (active)
[10]; [18]
  growth inhibition: 99% (active)
[10]; at 50.0 µM
  growth inhibition: 59.1%
[11]; at 1.2 µM
  growth inhibition: -12%
[11]; at 3.7 µM
  growth inhibition: 4%
[11]; at 11.0 µM
  growth inhibition: 15%
[11]; at 33.0 µM
  growth inhibition: 36%
[11]; at 100.0 µM
  growth inhibition: 86% (active)

## CC(C)(C)CC(C)(C)c1cc(O)c(O)c(CN2CCCCC2)c1
[12]; at 1.2 µM
  growth inhibition: -2%
[12]; at 3.7 µM
  growth inhibition: -3%
[12]; at 11.0 µM
  growth inhibition: 1%
[12]; at 33.0 µM
  growth inhibition: 12%
[12]; at 100.0 µM
  growth inhibition: 32%
[13]; at 1.2 µM
  growth inhibition: 0%
[13]; at 3.7 µM
  growth inhibition: 1%
[13]; at 11.0 µM
  growth inhibition: 4%
[13]; at 33.0 µM
  growth inhibition: 10%
[13]; at 100.0 µM
  growth inhibition: 7%
[14]; at 1.2 µM
  growth inhibition: -5%
[14]; at 3.7 µM
  growth inhibition: -6%
[14]; at 11.0 µM
  growth inhibition: -12%
[14]; at 33.0 µM
  growth inhibition: -14%
[14]; at 100.0 µM
  growth inhibition: -11%
[15]; at 1.2 µM
  growth inhibition: -1%
[15]; at 3.7 µM
  growth inhibition: -1%
[15]; at 11.0 µM
  growth inhibition: 0%
[15]; at 33.0 µM
  growth inhibition: 3%
[15]; at 100.0 µM
  growth inhibition: 67%
[16]; at 1.2 µM
  growth inhibition: -1%
[16]; at 3.7 µM
  growth inhibition: 0%
[16]; [17]
  growth inhibition: 5%
[16]; at 11.0 µM
  growth inhibition: 9%
[16]; at 33.0 µM
  growth inhibition: 9%
[16]; [18]
  growth inhibition: 54%
[16]; at 50.0 µM
  growth inhibition: 71.8% (active)
[16]; at 100.0 µM
  growth inhibition: 25%
[1]; at 1.2 µM
  growth inhibition: 0%
[1]; at 3.7 µM
  growth inhibition: 1%
[1]; [17]
  growth inhibition: 16%
[1]; at 11.0 µM
  growth inhibition: 2%
[1]; at 33.0 µM
  growth inhibition: 7%
[1]; [18]
  growth inhibition: 11%
[1]; at 50.0 µM
  growth inhibition: 57.9%
[1]; at 100.0 µM
  growth inhibition: 24%
[2]; at 1.2 µM
  growth inhibition: -1%
[2]; at 3.7 µM
  growth inhibition: 2%
[2]; at 11.0 µM
  growth inhibition: 10%
[2]; at 33.0 µM
  growth inhibition: 30%
[2]; at 100.0 µM
  growth inhibition: 68%
[3]; [17]
  growth inhibition: -5%
[3]; [18]
  growth inhibition: 35%
[3]; at 50.0 µM
  growth inhibition: 57.4%
[4]; at 1.2 µM
  growth inhibition: -3%
[4]; at 3.7 µM
  growth inhibition: 1%
[4]; at 11.0 µM
  growth inhibition: 0%
[4]; at 33.0 µM
  growth inhibition: 9%
[4]; at 100.0 µM
  growth inhibition: 49%
[5]; [17]
  growth inhibition: -22%
[5]; [18]
  growth inhibition: 13%
[5]; at 50.0 µM
  growth inhibition: 73.7% (active)
[6]; at 1.2 µM
  growth inhibition: -3%
[6]; at 3.7 µM
  growth inhibition: 2%
[6]; [17]
  growth inhibition: -13%
[6]; at 11.0 µM
  growth inhibition: -30%
[6]; at 33.0 µM
  growth inhibition: 17%
[6]; [18]
  growth inhibition: 59%
[6]; at 50.0 µM
  growth inhibition: 78.6% (active)
[6]; at 100.0 µM
  growth inhibition: 27%
[7]; at 1.2 µM
  growth inhibition: -2%
[7]; at 3.7 µM
  growth inhibition: -1%
[7]; at 11.0 µM
  growth inhibition: 1%
[7]; at 33.0 µM
  growth inhibition: 11%
[7]; at 100.0 µM
  growth inhibition: 39%
[8]; at 1.2 µM
  growth inhibition: 3%
[8]; at 3.7 µM
  growth inhibition: 3%
[8]; at 11.0 µM
  growth inhibition: 4%
[8]; at 33.0 µM
  growth inhibition: -24%
[8]; at 100.0 µM
  growth inhibition: 55%
[9]; at 1.2 µM
  growth inhibition: 1%
[9]; at 3.7 µM
  growth inhibition: 1%
[9]; at 11.0 µM
  growth inhibition: 7%
[9]; at 33.0 µM
  growth inhibition: 24%
[9]; at 100.0 µM
  growth inhibition: 63%
[10]; [17]
  growth inhibition: 3%
[10]; [18]
  growth inhibition: 45%
[10]; at 50.0 µM
  growth inhibition: 65%
[11]; at 1.2 µM
  growth inhibition: 5%
[11]; at 3.7 µM
  growth inhibition: 3%
[11]; at 11.0 µM
  growth inhibition: -38%
[11]; at 33.0 µM
  growth inhibition: 28%
[11]; at 100.0 µM
  growth inhibition: 62%
